This is an account of results in PubChem BioAssay (EPA / NIEHS).

One may read the AC50 as the concentration giving half of the maximal activity seen.

Read-out in assay [1]: Human Leukocyte Antigen - DR isotype (HLADR), HLA-DRA (gene 3122)
The assay is described as follows: BSK_CASM3C_HLADR: BioMAP Diversity Plus: CASM3C Assay for Human Leukocyte Antigen - DR isotype (HLADR) Biomarker Activity (AID 2283043).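 Further: cell-surface HLA-DR protein level quantified by ELISA.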 Conditions: primary human coronary artery smooth muscle cells; actives raise or lower the signal.

Read-out in assay [2]: Macrophage colony-stimulating factor (MCSF), CSF1 (gene 1435)
The assay is described as follows: BSK_CASM3C_MCSF: BioMAP Diversity Plus: CASM3C Assay for Macrophage colony-stimulating factor (MCSF) Biomarker Activity (AID 2283044).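 Further: M-CSF protein amount quantified by ELISA after 24 h exposure.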 Conditions: primary human coronary artery smooth muscle cells; actives raise or lower the signal.

Read-out in assay [3]: Low-density lipoprotein receptor (LDLR), LDLR (gene 3949)
The assay is described as follows: BSK_CASM3C_LDLR: BioMAP Diversity Plus: CASM3C Assay for Low-density lipoprotein receptor (LDLR) Biomarker Activity (AID 2283045).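 Further: LDLR protein level on the cell surface quantified by ELISA.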 Conditions: primary human coronary artery smooth muscle cells; actives raise or lower the signal.

Read-out in assay [4]: Monocyte Chemoattractant Protein-1 (MCP1), CCL2 (gene 6347)
The assay is described as follows: BSK_CASM3C_MCP1: BioMAP Diversity Plus: CASM3C Assay for Monocyte Chemoattractant Protein-1 (MCP1) Biomarker Activity (AID 2283046).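 Further: MCP-1 level quantified by ELISA 24 h after dosing.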 Conditions: primary human coronary artery smooth muscle cells; actives raise or lower the signal.

Assay [5] can be described thus: BSK_CASM3C_Proliferation: Cell Proliferation Assessment in the BioMAP Diversity Plus: CASM3C Assay (AID 2283047).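 Further: sulforhodamine B total protein stain as relative cell number at 560 nm; sub-confluent cells exposed 48 h before staining; fitted both ways against DMSO so gain or loss of cell number.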 Conditions: primary human coronary artery smooth muscle cells.
Read-out in assay [6]: Monokine induced gamma interferon (MIG), CXCL9 (gene 4283)
The assay is described as follows: BSK_CASM3C_MIG: BioMAP Diversity Plus: CASM3C Assay for Monokine induced gamma interferon (MIG) Biomarker Activity (AID 2283048).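 Further: MIG protein level measured by ELISA.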 Conditions: primary human coronary artery smooth muscle cells; actives raise or lower the signal.

Read-out in assay [7]: serum amyloid A (SAA), SAA1 (gene 6288)
The assay is described as follows: BSK_CASM3C_SAA: BioMAP Diversity Plus: CASM3C Assay for serum amyloid A (SAA) Biomarker Activity (AID 2283049).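 Further: SAA protein level quantified by ELISA.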 Conditions: primary human coronary artery smooth muscle cells; actives raise or lower the signal.

Assay [8] in a line: BSK_CASM3C_SRB: Viability Assessment in the BioMAP Diversity Plus: CASM3C Assay (AID 2283050).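 Further: total protein by SRB staining as cytotoxicity measure in parallel cultures; cells exposed to compound for 24 h.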 Conditions: primary human coronary artery smooth muscle cells.
Read-out in assay [9]: Thrombomodulin, THBD (gene 7056)
The assay is described as follows: BSK_CASM3C_Thrombomodulin: BioMAP Diversity Plus: CASM3C Assay for Thrombomodulin Biomarker Activity (AID 2283051).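 Further: thrombomodulin protein level measured by ELISA 24 h after dosing.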 Conditions: primary human coronary artery smooth muscle cells; actives raise or lower the signal.

Read-out in assay [10]: Tissue Factor, F3 (gene 2152)
The assay is described as follows: BSK_CASM3C_TissueFactor: BioMAP Diversity Plus: CASM3C Assay for Tissue Factor Biomarker Activity (AID 2283052).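 Further: cell surface tissue factor protein level read by ELISA.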 Conditions: primary human coronary artery smooth muscle cells; actives raise or lower the signal.

The source made the active and inactive calls. How the source made its calls: active means hit-call score of the fitted dose curve at least 0.9, where 1 is the maximum; inactive means score below 0.9.

Take `CN(C)C(=S)S`: the result in assay [1], in assay [2], in assay [3], in assay [4], in [6] and in assay [7] was inactive. The outcome in assay [8], in assay [9] and in [10] was inactive. For the same molecule, the AC50 in assay [5] was 0.791 µM (active).
Consider `N#Cc1cccnc1`, for which the outcome in [1], in assay [2], in assay [3], in assay [4], in assay [5] and in assay [6] was inactive. Further, the outcome in [7], in assay [8], in [9] and in [10] was inactive.
In the case of `CCOP(=S)(OCC)SCS(=O)(=O)C(C)(C)C`, the outcome in assay [1], in [2], in [3], in assay [4], in assay [5] and in [6] was inactive. Further, the outcome in assay [7], in [8], in assay [9] and in assay [10] was inactive.
In the case of `CC(C)N(C(=O)CCl)c1ccccc1`, the concentration at half-maximal activity (AC50) in [1] was 6.14 µM (active); in assay [2], 13.3 µM (active); in assay [3] it was 5.57 µM (active); in [4], 6.89 µM (active); in [5], 6.4 µM (active); in assay [6], 12.4 µM (active). The concentration at half-maximal activity (AC50) is 4.5 µM (active) in [7], 6.28 µM (active) in assay [8], 2.75 µM (active) in [9] and 20 µM (active) in assay [10].
As for `OCCCCO`, the outcome in assay [1], in assay [2], in assay [3], in assay [4], in [5] and in assay [6] was inactive. The outcome in [7], in [8], in [9] and in [10] was inactive.
Consider `CCCCOC(=O)COC(=O)c1ccccc1C(=O)OCCCC`, for which the outcome in [1], in assay [2], in [3], in assay [4], in assay [5] and in assay [6] was inactive. The result in assay [7], in assay [8], in assay [9] and in assay [10] was inactive.
Consider `O=C(CCl)NCO`, for which the result in [1], in [2], in assay [3], in assay [4], in [5] and in [6] was inactive. Also, the outcome in assay [7], in [8], in assay [9] and in assay [10] was inactive.
For the molecule `Nc1ccc(N)cc1`, the outcome in [1], in assay [2], in assay [3], in [4], in assay [5] and in assay [6] was inactive. Also, the result in assay [7], in assay [8], in assay [9] and in assay [10] was inactive.
`O=C(Cc1ccccc1)OCCc1ccccc1`: the result in assay [1], in [2], in [3], in assay [4], in assay [5] and in assay [6] was inactive. Moreover, the outcome in assay [7], in assay [8], in [9] and in assay [10] was inactive.
On to `O=C1C=CC(=O)c2ccccc21`, for which the AC50 in assay [1] is 2.45 µM (active); in assay [2], 5.16 µM (active); in [3] it was 10.8 µM (active); in assay [4], 8.9 µM (active); in [5], 0.474 µM (active); in assay [6], 30.1 µM (active). Moreover, the AC50 in assay [7] was 3.37 µM (active); in [8], 8.33 µM (active); in assay [9], 34.1 µM (active); in [10] it was 6.75 µM (active).
As for `Cc1ccc(OP(=O)(Oc2ccc(C)cc2C)Oc2ccc(C)cc2C)c(C)c1`, the result in assay [1], in [3], in assay [4], in assay [5], in [6] and in [7] was inactive. Further, the result in assay [8], in assay [9] and in assay [10] was inactive. In assay [2], the concentration at half-maximal activity (AC50) was 0.0882 µM (active).
With `CCCCCCCCCCCCc1cccc(S(=O)(=O)O)c1`, the outcome in assay [1], in [2], in assay [3], in [4], in [5] and in [6] was inactive. Further, the result in assay [7], in [8], in assay [9] and in assay [10] was inactive.
Turning to `Cc1cc(C(C)(C)c2ccc(O)c(C)c2)ccc1O`, the AC50 in assay [1] is 17.4 µM (active); in assay [2], 15.2 µM (active); in assay [5], 15.7 µM (active); in [7], 17 µM (active); in assay [8], 14.9 µM (active); in [9], 3.01 µM (active). The half-maximal activity concentration (AC50) in assay [10] was 8.57 µM (active). Also, the result in assay [3], in [4] and in [6] was inactive.
With `O=S(=O)(C(Cl)(Cl)Cl)C(Cl)(Cl)Cl`, the AC50 is 1.31 µM (active) in [1]; 2.2 µM (active) in assay [2]; 2.28 µM (active) in assay [4]; 0.528 µM (active) in assay [5]; 3.13 µM (active) in assay [6]; 0.877 µM (active) in [7]. The results for the AC50 in assay [8] and in assay [10] were 1.54 µM (active) and 1.85 µM (active), respectively. The result in [3] and in assay [9] was inactive.
With `O=[N+]([O-])c1ccc(Nc2ccccc2)cc1`, the outcome in assay [1], in assay [2], in assay [3], in [4], in [5] and in assay [6] was inactive. In addition, the result in [7], in assay [8], in assay [9] and in assay [10] was inactive.
As to `Clc1cccc(Cl)c1`, the result in [1], in assay [2], in assay [3], in [4], in [5] and in assay [6] was inactive. For the same molecule, the result in [7], in assay [8], in assay [9] and in assay [10] was inactive.
Take `O=C(O)COc1cc(Cl)c(Cl)cc1Cl`: the outcome in [1], in assay [2], in assay [3], in [4], in [5] and in assay [6] was inactive. Besides, the outcome in [7], in assay [8] and in assay [9] was inactive. The AC50 in [10] is 5.98 µM (active).
As for `O=c1oc2ccccc2c(O)c1C(CC(O)c1ccc(-c2ccc(Br)cc2)cc1)c1ccccc1` (stereo not given), the concentration at half-maximal activity (AC50) is 4.99 µM (active) in [1]; 16.3 µM (active) in assay [2]; 19.1 µM (active) in assay [3]; 7.44 µM (active) in [4]; 19.1 µM (active) in [5]; 0.0998 µM (active) in [7]. Also, the AC50 in assay [8] was 13.9 µM (active); in assay [10], 16.2 µM (active). Moreover, the result in assay [6] and in [9] was inactive.
In the case of `C[C@]12CC[C@@H](O)C[C@@H]1CC[C@@H]1[C@@H]2CC[C@]2(C)C(=O)CC[C@@H]12`, the outcome in assay [1], in [2], in [4], in assay [5], in assay [6] and in assay [7] was inactive. In addition, the outcome in assay [8], in [9] and in assay [10] was inactive. In assay [3], the AC50 was 29 µM (active).
Consider `Nc1c(Oc2ccccc2)cc(O)c2c1C(=O)c1ccccc1C2=O`, for which the outcome in assay [1], in [2], in assay [3], in [4], in assay [5] and in assay [6] was inactive. Also, the outcome in assay [7], in assay [8], in [9] and in assay [10] was inactive.
